# Where “and” joins values, the source holds several entries; their conditions need not be identical. Equal values may be shown once. The whole screen tested about 5,500 compounds, of which about 2,000 (36%) were called active. Another 18% or so got no clear call; they are omitted. Rule as the data show it: active = normalized growth mostly below about 0.91 (no sharp cut-off); inconclusive = no clear call, values can overlap the other calls; inactive = mostly above about 0.92. This is one part of the list.
# Test: chemical genetic growth profiling, strain panel (AID 1159580);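 also: tested at 20 µM; growth read once vehicle control cultures reached saturation at 30 °C; 1 = growth at the plate median or of vehicle wells; lower values mean less growth of the strain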
# Settings: growth OD
# [1] = S. cerevisiae deletion strains, locus YAL013W, strain DEP1, stronger effect = lower value
# [2] = S. cerevisiae deletion strains, locus YBR229C, strain ROT2, stronger effect = lower value
# [3] = S. cerevisiae deletion strains, locus YDL101C, strain DUN1, stronger effect = lower value
# [4] = S. cerevisiae deletion strains, locus YDL134C, strain PPH21, stronger effect = lower value
# [5] = S. cerevisiae deletion strains, locus YEL061C, strain CIN8, stronger effect = lower value
# [6] = S. cerevisiae deletion strains, locus YGR078C, strain PAC10, stronger effect = lower value
# [7] = S. cerevisiae deletion strains, locus YGR229C, strain SMI1, stronger effect = lower value
# [8] = S. cerevisiae deletion strains, locus YHR030C, strain SLT2, stronger effect = lower value
# [9] = S. cerevisiae deletion strains, locus YHR087W, strain rtc3, stronger effect = lower value
# [10] = S. cerevisiae deletion strains, locus YJR043C, strain POL32, stronger effect = lower value
# [11] = S. cerevisiae deletion strains, locus YJR075W, strain HOC1, stronger effect = lower value
# [12] = S. cerevisiae deletion strains, locus YLR039C, strain RIC1, stronger effect = lower value
# [13] = S. cerevisiae deletion strains, locus YLR058C, strain SHM2 (second series), stronger effect = lower value
# [14] = S. cerevisiae deletion strains, locus YLR085C, strain ARP6, stronger effect = lower value
# [15] = S. cerevisiae deletion strains, locus YLR262C, strain YPT6, stronger effect = lower value
# [16] = S. cerevisiae deletion strains, locus YML094W, strain GIM5, stronger effect = lower value
# [17] = S. cerevisiae deletion strains, locus YMR219W, strain ESC1, stronger effect = lower value
# [18] = S. cerevisiae deletion strains, locus YMR263W, strain SAP30, stronger effect = lower value
# [19] = S. cerevisiae deletion strains, locus YMR307W, strain GAS1, stronger effect = lower value
# [20] = S. cerevisiae deletion strains, locus YNL153C, strain GIM3, stronger effect = lower value
# [21] = S. cerevisiae deletion strains, locus YNL298W, strain CLA4 (second series), stronger effect = lower value
# [22] = S. cerevisiae deletion strains, locus YNL322C, strain KRE1, stronger effect = lower value
# [23] = S. cerevisiae deletion strains, locus YNR030W, strain Alg12, stronger effect = lower value
# [24] = S. cerevisiae deletion strains, locus YPL055C, strain LGE1, stronger effect = lower value
# [25] = S. cerevisiae deletion strains, locus YPL241C, strain CIN2, stronger effect = lower value
# [26] = S. cerevisiae deletion strains, locus YPR135W, strain CTF4, stronger effect = lower value
smiles,measurement,setting,value
Cc1cc(=O)[nH]c(-c2ccccn2)n1,normalized growth,[1],1.01 (inactive) and 0.994 (inactive)
same,normalized growth,[2],1.01 (inactive)
same,normalized growth,"S. cerevisiae deletion strains, locus YCL061C, strain MRC1, stronger effect = lower value",1 (inactive) and 0.995 (inactive)
same,normalized growth,[3],0.994 (inactive)
same,normalized growth,[4],1.02 (inactive)
same,normalized growth,"S. cerevisiae deletion strains, locus YDR150W, strain NUM1, stronger effect = lower value",0.912 (inactive) and 1.02 (inactive)
same,normalized growth,[5],0.993 (inactive) and 1.01 (inactive)
same,normalized growth,[6],1 (inactive) and 1.01 (inactive)
same,normalized growth,[7],1.02 (inactive)
same,normalized growth,[8],1.02 (inactive) and 1.03 (inactive)
same,normalized growth,[9],1.01 (inactive)
same,normalized growth,[10],1.01 (inactive)
same,normalized growth,[11],1.04 (inactive) and 1.01 (inactive)
same,normalized growth,[12],0.993 (inactive) and 1.05 (inactive)
same,normalized growth,[13],1.01 (inactive) and 1.02 (inactive)
same,normalized growth,[14],0.91 (inactive) and 1.03 (inactive)
same,normalized growth,[15],0.993 (inactive) and 1.02 (inactive)
same,normalized growth,[16],0.965 (inactive) and 1.01 (inactive)
same,normalized growth,[17],1.01 (inactive)
same,normalized growth,[18],0.943 (inactive) and 0.992 (inactive)
same,normalized growth,[19],1.07 (inactive)
same,normalized growth,[20],1 (inactive) and 0.995 (inactive)
same,normalized growth,[21],0.986 (inactive) and 1.02 (inactive)
same,normalized growth,[22],1.01 (inactive) and 1 (inactive)
same,normalized growth,[23],1.02 (inactive)
same,normalized growth,"S. cerevisiae deletion strains, locus YOL006C, strain TOP1, stronger effect = lower value",1.09 (inactive)
same,normalized growth,[24],0.936 (inactive) and 1 (inactive)
same,normalized growth,[25],1.03 (inactive)
same,normalized growth,[26],0.997 (inactive) and 1.01 (inactive)
same,normalized growth,"S. cerevisiae strains, strain wild type, stronger effect = lower value",1.01 (inactive)
CCCc1nc(-c2ccccn2)[nH]c(=O)c1CC1CC1,normalized growth,[1],0.861 (active)
same,normalized growth,"S. cerevisiae deletion strains, locus YAR019C, strain CDC15, stronger effect = lower value",0.947 (inactive)
same,normalized growth,"S. cerevisiae deletion strains, locus YBL105C, strain PKC1, stronger effect = lower value",0.955 (inactive)
same,normalized growth,"S. cerevisiae deletion strains, locus YBR135W, strain CKS1, stronger effect = lower value",0.955 (inactive)
same,normalized growth,"S. cerevisiae deletion strains, locus YBR136W, strain MEC1, stronger effect = lower value",0.952 (inactive)
same,normalized growth,"S. cerevisiae deletion strains, locus YBR160W, strain CDC28, stronger effect = lower value",0.96 (inactive)
same,normalized growth,[2],0.727 (active)
same,normalized growth,"S. cerevisiae deletion strains, locus YDL017W, strain CDC7, stronger effect = lower value",0.956 (inactive)
same,normalized growth,"S. cerevisiae deletion strains, locus YDL028C, strain MPS1, stronger effect = lower value",0.937 (inactive)
same,normalized growth,[3],0.948 (inactive) and 0.899 (active)
same,normalized growth,"S. cerevisiae deletion strains, locus YDL108W, strain KIN28, stronger effect = lower value",0.956 (inactive)
same,normalized growth,"S. cerevisiae deletion strains, locus YDL132W, strain cdc53, stronger effect = lower value",0.948 (inactive)
same,normalized growth,[4],0.862 (active)
same,normalized growth,"S. cerevisiae deletion strains, locus YDL214C, strain PRR2, stronger effect = lower value",0.944 (inactive)
same,normalized growth,"S. cerevisiae deletion strains, locus YDR052C, strain DBF4, stronger effect = lower value",0.962 (inactive)
same,normalized growth,"S. cerevisiae deletion strains, locus YDR054C, strain cdc34, stronger effect = lower value",0.93 (inactive)
same,normalized growth,"S. cerevisiae deletion strains, locus YDR226W, strain ADK1, stronger effect = lower value",0.954 (inactive)
same,normalized growth,"S. cerevisiae deletion strains, locus YDR477W, strain SNF1, stronger effect = lower value",0.945 (inactive)
same,normalized growth,[5],0.611 (active)
same,normalized growth,"S. cerevisiae deletion strains, locus YER123W, strain YCK3, stronger effect = lower value",0.903 (inactive)
same,normalized growth,"S. cerevisiae deletion strains, locus YER133W, strain GLC7, stronger effect = lower value",0.952 (inactive)
same,normalized growth,"S. cerevisiae deletion strains, locus YFL009W, strain cdc4, stronger effect = lower value",0.942 (inactive)
same,normalized growth,"S. cerevisiae deletion strains, locus YFL029C, strain CAK1, stronger effect = lower value",0.935 (inactive)
same,normalized growth,"S. cerevisiae deletion strains, locus YFR003C, strain YPI1, stronger effect = lower value",0.958 (inactive)
same,normalized growth,"S. cerevisiae deletion strains, locus YFR019W, strain FAB1, stronger effect = lower value",0.968 (inactive)
same,normalized growth,"S. cerevisiae deletion strains, locus YFR028C, strain CDC14, stronger effect = lower value",0.96 (inactive)
same,normalized growth,"S. cerevisiae deletion strains, locus YGR040W, strain KSS1, stronger effect = lower value",0.936 (inactive)
same,normalized growth,"S. cerevisiae deletion strains, locus YGR052W, strain FMP48, stronger effect = lower value",1.01 (inactive)
same,normalized growth,[6],0.842 (active)
same,normalized growth,"S. cerevisiae deletion strains, locus YGR092W, strain DBF2, stronger effect = lower value",0.865 (inactive)
same,normalized growth,[7],0.886 (active)
same,normalized growth,[8],0.292 (active) and 0.919 (inactive)
same,normalized growth,"S. cerevisiae deletion strains, locus YHR079C, strain IRE1, stronger effect = lower value",0.853 (inactive)
same,normalized growth,"S. cerevisiae deletion strains, locus YHR082C, strain KSP1, stronger effect = lower value",0.968 (inactive)
same,normalized growth,[9],0.754 (active)
same,normalized growth,"S. cerevisiae deletion strains, locus YHR205W, strain SCH9, stronger effect = lower value",0.98 (inactive)
same,normalized growth,"S. cerevisiae deletion strains, locus YIL147C, strain SLN1, stronger effect = lower value",0.945 (inactive)
same,normalized growth,"S. cerevisiae deletion strains, locus YJL095W, strain BCK1, stronger effect = lower value",0.915 (inactive)
same,normalized growth,"S. cerevisiae deletion strains, locus YJL128C, strain PBS2, stronger effect = lower value",0.96 (inactive)
same,normalized growth,"S. cerevisiae deletion strains, locus YJL157C, strain FAR1, stronger effect = lower value",0.928 (inactive)
same,normalized growth,"S. cerevisiae deletion strains, locus YJL187C, strain SWE1, stronger effect = lower value",0.829 (active)
same,normalized growth,"S. cerevisiae deletion strains, locus YJR016C, strain ILV3, stronger effect = lower value",0.953 (inactive)
same,normalized growth,[10],0.923 (inactive)
same,normalized growth,"S. cerevisiae deletion strains, locus YJR066W, strain TOR1 (second series), stronger effect = lower value",0.849 (inactive)
same,normalized growth,"S. cerevisiae deletion strains, locus YJR066W, strain TOR1, stronger effect = lower value",0.887 (inactive)
same,normalized growth,[11],0.879 (active)
same,normalized growth,"S. cerevisiae deletion strains, locus YKL048C, strain ELM1, stronger effect = lower value",0.956 (inactive)
same,normalized growth,"S. cerevisiae deletion strains, locus YKL067W, strain YNK1, stronger effect = lower value",0.954 (inactive)
same,normalized growth,"S. cerevisiae deletion strains, locus YKL101W, strain HSL1, stronger effect = lower value",0.933 (inactive)
same,normalized growth,"S. cerevisiae deletion strains, locus YKL190W, strain CNB1, stronger effect = lower value",0.698 (active)
same,normalized growth,"S. cerevisiae deletion strains, locus YKL193C, strain SDS22, stronger effect = lower value",0.952 (inactive)
same,normalized growth,"S. cerevisiae deletion strains, locus YKL203C, strain TOR2, stronger effect = lower value",0.98 (inactive)
same,normalized growth,[12],0.489 (active)
same,normalized growth,[13],0.938 (inactive)
same,normalized growth,[14],0.218 (active)
same,normalized growth,"S. cerevisiae deletion strains, locus YLR113W, strain HOG1, stronger effect = lower value",0.88 (inactive)
same,normalized growth,"S. cerevisiae deletion strains, locus YLR133W, strain CKI1, stronger effect = lower value",0.938 (inactive)
same,normalized growth,[15],0.757 (active)
same,normalized growth,"S. cerevisiae deletion strains, locus YLR403W, strain SFP1, stronger effect = lower value",0.94 (inactive)
same,normalized growth,"S. cerevisiae deletion strains, locus YML070W, strain DAK1, stronger effect = lower value",0.959 (inactive)
same,normalized growth,[16],0.534 (active)
same,normalized growth,"S. cerevisiae deletion strains, locus YMR001C, strain CDC5, stronger effect = lower value",0.949 (inactive)
same,normalized growth,"S. cerevisiae deletion strains, locus YMR205C, strain PFK2 (second series), stronger effect = lower value",0.939 (inactive)
same,normalized growth,[17],0.916 (active)
same,normalized growth,[18],0.889 (active)
same,normalized growth,"S. cerevisiae deletion strains, locus YMR277W, strain FCP1, stronger effect = lower value",0.953 (inactive)
same,normalized growth,[19],0.386 (active)
same,normalized growth,"S. cerevisiae deletion strains, locus YNL006W, strain LST8, stronger effect = lower value",0.966 (inactive)
same,normalized growth,"S. cerevisiae deletion strains, locus YNL020C, strain ARK1, stronger effect = lower value",0.937 (inactive)
same,normalized growth,"S. cerevisiae deletion strains, locus YNL128W, strain TEP1, stronger effect = lower value",0.869 (active)
same,normalized growth,[20],0.84 (active)
same,normalized growth,"S. cerevisiae deletion strains, locus YNL161W, strain CBK1, stronger effect = lower value",0.957 (inactive)
same,normalized growth,"S. cerevisiae deletion strains, locus YNL183C, strain NPR1, stronger effect = lower value",0.93 (inactive)
same,normalized growth,"S. cerevisiae deletion strains, locus YNL207W, strain RIO2, stronger effect = lower value",0.94 (inactive)
same,normalized growth,"S. cerevisiae deletion strains, locus YNL222W, strain SSU72, stronger effect = lower value",0.959 (inactive)
same,normalized growth,[21],0.601 (active)
same,normalized growth,"S. cerevisiae deletion strains, locus YNL307C, strain MCK1 (second series), stronger effect = lower value",0.937 (inactive)
same,normalized growth,[22],0.975 (inactive)
same,normalized growth,[23],0.498 (active)
same,normalized growth,"S. cerevisiae deletion strains, locus YOL078W, strain AVO1, stronger effect = lower value",0.951 (inactive)
same,normalized growth,"S. cerevisiae deletion strains, locus YOL136C, strain PFK27, stronger effect = lower value",0.959 (inactive)
same,normalized growth,"S. cerevisiae deletion strains, locus YOR061W, strain CKA2, stronger effect = lower value",0.925 (inactive)
same,normalized growth,"S. cerevisiae deletion strains, locus YOR119C, strain RIO1, stronger effect = lower value",0.937 (inactive)
same,normalized growth,"S. cerevisiae deletion strains, locus YOR231W, strain MKK1, stronger effect = lower value",0.881 (inactive)
same,normalized growth,"S. cerevisiae deletion strains, locus YOR329C, strain SCD5, stronger effect = lower value",0.952 (inactive)
same,normalized growth,"S. cerevisiae deletion strains, locus YPL031C, strain PHO85, stronger effect = lower value",0.941 (inactive)
same,normalized growth,[24],0.738 (active)
same,normalized growth,"S. cerevisiae deletion strains, locus YPL153C, strain RAD53, stronger effect = lower value",0.926 (inactive)
same,normalized growth,"S. cerevisiae deletion strains, locus YPL204W, strain HRR25, stronger effect = lower value",0.927 (inactive)
same,normalized growth,"S. cerevisiae deletion strains, locus YPL209C, strain IPL1, stronger effect = lower value",0.958 (inactive)
same,normalized growth,[25],0.648 (active)
same,normalized growth,"S. cerevisiae deletion strains, locus YPL256C, strain CLN2, stronger effect = lower value",0.9 (inactive)
same,normalized growth,"S. cerevisiae deletion strains, locus YPR025C, strain CCL1, stronger effect = lower value",0.949 (inactive)
same,normalized growth,"S. cerevisiae deletion strains, locus YPR106W, strain ISR1, stronger effect = lower value",0.979 (inactive)
same,normalized growth,"S. cerevisiae deletion strains, locus YPR111W, strain DBF20, stronger effect = lower value",0.973 (inactive)
same,normalized growth,[26],0.413 (active)
same,normalized growth,"S. cerevisiae deletion strains, strain NNK1, stronger effect = lower value",0.962 (inactive)
same,normalized growth,"S. cerevisiae deletion strains, strain TSCII, stronger effect = lower value",0.949 (inactive)
